The numbers were not newly measured in PubChem BioAssay AID977611, which cites them from elsewhere.

The campaign covered roughly 3,900 compounds. About 3,900 (100%) were called active. Cut-off not given; nearly all actives show Kd up to about 4200 µM. The set was probably picked from earlier hits. Some of the results follow. Numbered stars: 1 amine (or outer) side, 2 acyl side, 3 side chain; on linkers, the order of the positions; unused ones are H or OH. Starred links: 1 amine or outer side, 2 acyl side, 3 side chain; linkers in the order of their positions; H or OH if unused. *1 amine or outer side, *2 acyl side, *3 side chain or, on linkers, in order; H or OH if unused. Where a SMILES comes first, the peptide text is derived from it. Non-standard residues stand in square brackets, D forms with d. Square brackets hold non-standard residues; d marks the D form. Residues, ends and D or L forms follow the SMILES beside them. Peptide text beside a SMILES is read from it. [ ]: non-standard residue; d: D form. X1 = O=C([C@H](Cc1ccc(OS(O)(O)O)cc1)N[*:1])[*:2]; Thr(P(OH)3+) = C[C@@H](O[P+](O)(O)O)[C@H](N)C(=O)O

Broadly, the Kd is the concentration at which binding is half-saturated.

This data set can be described thus: PubChem AID 977611. The settings on record: PDB protein-ligand complexes, literature Kd.

Turning to `CC(=O)N1CCC[C@H]1C(=O)N[C@@H](CC(C)C)C(=O)N[C@@H](Cc1c[n+](C)cn1CCCCCCCCc1ccccc1)C(=O)N[C@@H](CO)C(=O)N[C@H](C(N)=O)[C@@H](C)O[P+](O)(O)O` (Ac-PL[X1]S[Thr(P(OH)3+)]-NH2), the Kd (protein: Serine/threonine-protein kinase PLK1 PBD, PDB entry 4o6w) was 0.003 µM (active).

In the case of H-EPQYEEIPIYL-OH, under “protein: P56 LCK Tyrosine kinase, PDB entry 1lcj”, the Kd is 0.001 µM (active). Take `CC[C@H](C)[C@H](NC(=O)[C@H](CCC(=O)O)NC(=O)[C@H](CC(C)C)NC(=O)[C@@H](NC(=O)[C@H](CC(=O)O)NC(=O)[C@@H]1CCCN1C(=O)[C@H](CC(=O)O)NC(=O)[C@@H](N)CC(N)=O)[C@@H](C)O[P+](O)(O)O)C(=O)N[C@@H](Cc1ccc(O)cc1)C(=O)N[C@@H](CO)C(=O)O` (H-NDPD[Thr(P(OH)3+)]LEIYS-OH): where the note is “protein: Serine/threonine-protein kinase RAD53, PDB entry 2a0t”, the Kd is 15 µM (active). For the compound `NCC(=O)N[C@@H](CCCN=C(N)N)C(=O)NCC(=O)N[C@@H](CC(=O)O)C(=O)N[C@@H](CO)C(=O)N1CCC[C@H]1C(=O)O`, for the setting “protein: Integrin alpha 5-beta 1, PDB entry 4wk2”, the Kd was 0.115 µM (active). In the case of `O=C1CCN([C@H]2C[C@H](O)[C@@H](CO[P+](O)(O)O)O2)C(=O)N1`, the Kd (protein: Thymidylate synthase, PDB entry 4knz) is 8.5 µM (active). For the compound `CC(C)C[C@H](N)C(=O)N[C@@H](Cc1ccc(O[P+](O)(O)O)cc1)C(=O)N[C@@H](CC(=O)O)C(=O)O`, the Kd (protein: THROMBIN, LIGHT CHAIN & THROMBIN, HEAVY CHAIN, PDB entry 4ch8) is 1.03 µM (active). As to H-NELNNNAP-OH, the Kd (protein: SPRY DOMAIN-CONTAINING SOCS BOX PROTEIN 1, PDB entry 2jk9) is 0.15 µM (active).

Turning to `CC[C@H](C)[C@H](NC(=O)[C@H](Cc1ccc(O[P+](O)(O)O)cc1)NC(=O)[C@H](CC(=O)O)NC(=O)[C@@H](N)CC(N)=O)C(=O)N[C@@H](CC(=O)O)C(=O)N[C@@H](CC(N)=O)C(=O)N1CCC[C@H]1C(=O)O` (H-ND[X1]IDNP-OH), the Kd (protein: E3 ubiquitin-protein ligase CBL, PDB entry 3bun) is 0.61 µM (active).

In the case of `CC(C)C[C@H](NC(=O)[C@@H](N)CC(=O)O)C(=O)N[C@@H](Cc1ccc(O[P+](O)(O)O)cc1)C(=O)N[C@@H](CC(=O)O)C(=O)N[C@@H](Cc1ccc(O[P+](O)(O)O)cc1)C(=O)N[C@@H](Cc1ccc(O[P+](O)(O)O)cc1)C(=O)N1CCC[C@H]1C(=O)O`, the Kd (protein: THROMBIN, LIGHT CHAIN & THROMBIN, HEAVY CHAIN, PDB entry 4ch2) is 1.03 µM (active). `NC(=O)CC[C@H](NC(=O)[C@@H](N)Cc1cnc[nH]1)C(=O)N[C@@H](Cc1ccc(O[P+](O)(O)O)cc1)C(=O)N[C@@H](Cc1ccc(O[P+](O)(O)O)cc1)C(=O)N[C@@H](CC(N)=O)C(=O)N[C@@H](CC(=O)O)C(=O)N[C@@H](Cc1ccccc1)C(=O)N1CCC[C@H]1C(=O)O` (H-HQ[X1][X1]NDFP-OH): the Kd (protein: Grb2 SH2 domain, pY-Clamp Shc1_pY239/240, PDB entry 4jmh) is 0.0021 µM (active). As to `NC1NC(=O)c2ncn([C@@H]3O[C@H](CO[P+](O)(O)O[P+](O)(O)O[P+](O)(O)O)[C@@H](O)[C@H]3O)c2N1` (stereo partly drawn), the Kd (protein: ADP-ribosylation factor 6, PDB entry 4kax) was 17 µM (active). Consider `NC1C=CN([C@@H]2O[C@H](CO[P+](O)(O)O[C@H]3[C@@H](O)[C@H](n4cnc5c4NC(N)NC5=O)O[C@@H]3CO[P+](O)(O)O[C@H]3[C@@H](O)[C@H](n4cnc5c4NC(N)NC5=O)O[C@@H]3CO[P+](O)(O)O[C@H]3[C@@H](O)[C@H](n4cnc5c4NC(N)NC5=O)O[C@@H]3CO[P+](O)(O)O)[C@@H](O[P+](O)(O)O)[C@H]2O)C(=O)N1` (stereo partly drawn), for which, for the setting “protein: Heat resistant RNA dependent ATPase, PDB entry 4i67”, the Kd is 0.45 µM (active). On to `NC1NC(=O)c2ncn([C@H]3CC[C@@H](CO[P+](O)(O)O[P+](O)(O)O[P+](O)(O)O)O3)c2N1` (stereo partly drawn), for which the Kd (protein: DNA polymerase X from Thermus thermophilus HB8, PDB entry 3au6) is 0.012 µM (active).

As to `NC1NC(=O)c2ncn([C@@H]3O[C@H](CO[P+](O)(O)O[P+](O)(O)O)[C@@H](O)[C@H]3O)c2N1` (stereo partly drawn), the Kd is 1.8 µM (active) (PDB entry 4lps); 11.6 µM (active) (protein: Atlastin-1, PDB entry 4ido); 0.2 µM (active) (protein: Methylmalonyl-CoA mutase accessory protein, PDB entry 4jyc); 0.26 µM (active) (protein: Ras-related protein Rab-8A with Guanine nucleotide exchange factor GRAB, PDB entry 4li0); 0.0001 µM (active) (protein: Ras-related protein Rab-8A, PDB entry 4lhv).

As to `NC1NC(=O)c2ncn([C@@H]3O[C@H](CO[P+](O)(O)O[P+](O)(O)N[P+](O)(O)O)[C@@H](O)[C@H]3O)c2N1` (stereo partly drawn), the Kd was 5.77 µM (active) (protein: Atlastin-1, PDB entry 4idn); 9 µM (active) (protein: GTPASE IMAP FAMILY MEMBER 7, PDB entry 3zjc); 0.11 µM (active) (protein: Methylmalonyl-CoA mutase accessory protein, PDB entry 4jyb). With `O=C(O)c1c[nH]c2ccccc12`, the equilibrium dissociation constant (Kd) (protein: INTEGRASE, PDB entry 4ahu) is 5400 µM (active). As for `O=C(O)CCc1c[nH]c2ccccc12`, where the note is “protein: Protease (Q7K, L33I, L63I, C67A, C95A mutation), PDB entry 4ejl”, the Kd is 7.2 µM (active). As for `CSCC[C@H](NC(=O)CNC(=O)[C@@H](N)C(C)C)C(=O)N[C@@H](Cc1cnc[nH]1)C(=O)N[C@@H](CO[P+](O)(O)O)C(=O)N[C@@H](CCCCN)C(=O)NCC(=O)N[C@H](C(=O)N[C@@H](CCC(N)=O)C(=O)N[C@H](C(=O)O)[C@@H](C)O)[C@@H](C)O`, the Kd (protein: DYNEIN LIGHT CHAIN 1, CYTOPLASMIC, PDB entry 3zkf) is 0.96 µM (active). In the case of H-VGMHSKGTQTA-OH, the Kd (protein: DYNEIN LIGHT CHAIN 1, CYTOPLASMIC, PDB entry 3zke) is 0.16 µM (active). Take `NCc1csc(-c2cccs2)n1`: the Kd (protein: CATIONIC TRYPSIN, PDB entry 4aba) is 153 µM (active). As to `Cc1noc(C)c1-c1cc(NS(=O)(=O)c2ccccc2)cc(C(=O)O)c1`, the Kd (protein: ATPase family AAA domain-containing protein 2 ATAD2A bromodomain, PDB entry 4tu4) was 175 µM (active). `O=C(O)c1cccc2ccoc12`: the Kd (protein: INTEGRASE, PDB entry 4ahs) is 6400 µM (active). For `O=C(O)Cc1cc(O)ccc1O`, for the setting “protein: HOMOGENTISATE 1,2-DIOXYGENASE, PDB entry 4aq6”, the dissociation constant (Kd) was 15.8 µM (active). As to `CC(C)C[C@H](NC(=O)[C@@H](N)CO)C(=O)N[C@@H](CCC(=O)O)C(=O)N[C@H](C(=O)N[C@H](C(=O)N[C@@H](CCC(=O)O)C(=O)N[C@@H](C)C(=O)N[C@@H](CC(=O)O)C(=O)N[C@@H](C)C(=O)N[C@H](C(=O)N[C@@H](Cc1ccccc1)C(=O)N[C@H](C(=O)N[C@@H](CCC(N)=O)C(=O)O)C(C)C)[C@@H](C)O)[C@@H](C)O[P+](O)(O)O)C(C)C` (H-SLEV[Thr(P(OH)3+)]EADATFVQ-OH), under “protein: FHA1 Domain of Rad53, PDB entry 1k3q”, the Kd was 0.3 µM (active).

Turning to H-AFFAQLQLDAETGEFL-OH, the Kd (protein: Kelch-like ECH-associated protein 1, PDB entry 2flu) is 0.02 µM (active).

Consider `CC(C)C[C@H](NC(=O)[C@H](CC(C)C)NC(=O)CNC(=O)[C@@H](NC(=O)[C@H](CC(=O)O)NC(=O)[C@H](CC(=O)O)NC(=O)[C@H](Cc1ccc(OS(O)(O)O)cc1)NC(=O)[C@H](Cc1ccc(OS(O)(O)O)cc1)NC(=O)[C@H](CO)NC(=O)[C@@H](NC(=O)[C@@H](NC(=O)CNC(=O)[C@H](Cc1ccccc1)NC(=O)[C@@H](NC(=O)[C@H](CCC(=O)O)NC(=O)[C@@H](N)C(C)C)[C@@H](C)O)[C@@H](C)O)[C@@H](C)O)C(C)C)C(=O)O` (H-VETFGTTS[X1][X1]DDVGLL-OH), for which the Kd (protein: CC chemokine (CCL11/ eotaxin-1), PDB entry 2mpm) is 1.3 µM (active). Turning to `CC(C)C[C@H](NC(=O)[C@H](Cc1ccccc1)NC(=O)[C@H](CCC(=O)O)NC(=O)[C@H](C)NC(=O)[C@@H](NC(=O)[C@H](CC(C)C)NC(=O)[C@H](CCC(=O)O)NC(=O)[C@H](CC(=O)O)NC(=O)[C@H](CCC(=O)O)NC(=O)[C@H](CO)NC(=O)[C@H](C)N)C(C)C)C(=O)N[C@@H](CCC(N)=O)C(=O)N[C@@H](CC(=O)O)C(=O)N[C@@H](CCC(N)=O)C(=O)N[C@@H](CC(N)=O)C(=O)O` (H-ASEDELVAEFLQDQN-OH), where the note is “protein: PEROXISOMAL MEMBRANE PROTEIN PEX14, PDB entry 4bxu”, the Kd is 0.1 µM (active).
